Laboratory results published in the supplement of paper PMC10849652.
Targets with a hit are over-represented here; the source holds about 7,900 in all. About 0.6% of all pairs of compound and target were hits.

compound: c1cn2cc(-c3ccc4cn[nH]c4c3)nc(Nc3ccc(N4CCOCC4)cc3)c2n1 [entospletinib]; assay: log2 fold change, soluble protein after heating vs DMSO (PISA); higher = thermal stabilisation; K562 cells, 10 uM, 30 min; active = over 0.2 and 3.5 SD of the protein, either way, in both replicates (recomputed)
Method in brief: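 K562 cells at 2×10^6 cells/mL were treated for 30 min with 10 μM compound, and aliquots were heated for 3 min over 48°C-58°C before pooling. Extraction used PBS with 0.5% NP-40 at 4°C, and soluble protein was the supernatant after 21,000xg for 90 min, measured by TMTpro 16plex LC-MS/MS with channel sums equalised. Thermal stability values, relative to control samples and from duplicates, are log2 fold changes.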

Sequence of UniProt Q16891 (Q16891 whole entry, looked up): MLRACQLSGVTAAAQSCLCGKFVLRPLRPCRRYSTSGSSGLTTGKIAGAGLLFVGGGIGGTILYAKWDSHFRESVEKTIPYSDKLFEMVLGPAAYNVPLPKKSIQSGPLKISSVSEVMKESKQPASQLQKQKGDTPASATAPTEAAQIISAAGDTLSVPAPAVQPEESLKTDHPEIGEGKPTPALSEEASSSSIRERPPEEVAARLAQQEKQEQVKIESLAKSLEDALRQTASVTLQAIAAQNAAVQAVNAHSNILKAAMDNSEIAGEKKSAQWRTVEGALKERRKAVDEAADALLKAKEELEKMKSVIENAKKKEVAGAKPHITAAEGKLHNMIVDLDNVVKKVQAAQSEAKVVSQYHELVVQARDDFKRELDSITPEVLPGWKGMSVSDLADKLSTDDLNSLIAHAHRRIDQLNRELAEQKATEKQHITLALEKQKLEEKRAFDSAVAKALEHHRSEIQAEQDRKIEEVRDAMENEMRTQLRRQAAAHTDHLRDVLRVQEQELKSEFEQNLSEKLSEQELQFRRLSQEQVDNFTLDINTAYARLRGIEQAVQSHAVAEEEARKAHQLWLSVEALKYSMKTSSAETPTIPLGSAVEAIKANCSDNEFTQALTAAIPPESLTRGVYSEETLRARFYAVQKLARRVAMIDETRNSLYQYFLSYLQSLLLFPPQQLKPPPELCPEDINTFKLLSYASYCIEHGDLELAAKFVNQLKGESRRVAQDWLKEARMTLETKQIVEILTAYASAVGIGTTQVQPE
Sequence of UniProt Q13123 (Q13123 whole entry, looked up): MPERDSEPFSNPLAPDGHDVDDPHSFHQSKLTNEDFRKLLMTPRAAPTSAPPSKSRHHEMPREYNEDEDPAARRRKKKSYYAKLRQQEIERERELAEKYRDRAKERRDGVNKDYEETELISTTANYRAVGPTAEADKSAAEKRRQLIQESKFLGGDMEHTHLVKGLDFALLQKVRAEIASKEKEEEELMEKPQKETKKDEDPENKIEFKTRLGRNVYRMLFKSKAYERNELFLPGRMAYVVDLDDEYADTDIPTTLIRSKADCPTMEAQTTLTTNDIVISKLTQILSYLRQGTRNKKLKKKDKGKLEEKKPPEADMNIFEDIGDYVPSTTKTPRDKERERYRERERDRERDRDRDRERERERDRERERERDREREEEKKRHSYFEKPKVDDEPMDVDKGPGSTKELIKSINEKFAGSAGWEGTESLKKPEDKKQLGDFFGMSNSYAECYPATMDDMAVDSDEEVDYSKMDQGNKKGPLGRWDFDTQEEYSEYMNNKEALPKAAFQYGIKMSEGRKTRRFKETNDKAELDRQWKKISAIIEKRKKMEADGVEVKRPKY
Sequence of UniProt P29966 (P29966 whole entry, looked up): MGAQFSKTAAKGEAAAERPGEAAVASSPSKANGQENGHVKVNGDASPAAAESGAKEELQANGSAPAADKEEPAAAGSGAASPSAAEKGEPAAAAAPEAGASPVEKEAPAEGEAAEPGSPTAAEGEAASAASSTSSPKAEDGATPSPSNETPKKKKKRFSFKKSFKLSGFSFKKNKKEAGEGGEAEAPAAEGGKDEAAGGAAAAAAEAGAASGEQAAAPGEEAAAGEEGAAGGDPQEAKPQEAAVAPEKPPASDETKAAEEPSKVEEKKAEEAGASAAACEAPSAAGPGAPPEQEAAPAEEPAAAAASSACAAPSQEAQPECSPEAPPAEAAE
Sequence of UniProt Q13257 (Q13257 whole entry, looked up): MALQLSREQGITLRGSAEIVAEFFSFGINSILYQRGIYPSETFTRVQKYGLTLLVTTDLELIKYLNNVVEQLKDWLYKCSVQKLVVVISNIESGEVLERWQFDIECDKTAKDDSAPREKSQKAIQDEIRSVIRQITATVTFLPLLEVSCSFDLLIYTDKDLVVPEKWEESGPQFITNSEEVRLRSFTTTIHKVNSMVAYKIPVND
Sequence of UniProt Q9UGP4 (Q9UGP4 whole entry, looked up): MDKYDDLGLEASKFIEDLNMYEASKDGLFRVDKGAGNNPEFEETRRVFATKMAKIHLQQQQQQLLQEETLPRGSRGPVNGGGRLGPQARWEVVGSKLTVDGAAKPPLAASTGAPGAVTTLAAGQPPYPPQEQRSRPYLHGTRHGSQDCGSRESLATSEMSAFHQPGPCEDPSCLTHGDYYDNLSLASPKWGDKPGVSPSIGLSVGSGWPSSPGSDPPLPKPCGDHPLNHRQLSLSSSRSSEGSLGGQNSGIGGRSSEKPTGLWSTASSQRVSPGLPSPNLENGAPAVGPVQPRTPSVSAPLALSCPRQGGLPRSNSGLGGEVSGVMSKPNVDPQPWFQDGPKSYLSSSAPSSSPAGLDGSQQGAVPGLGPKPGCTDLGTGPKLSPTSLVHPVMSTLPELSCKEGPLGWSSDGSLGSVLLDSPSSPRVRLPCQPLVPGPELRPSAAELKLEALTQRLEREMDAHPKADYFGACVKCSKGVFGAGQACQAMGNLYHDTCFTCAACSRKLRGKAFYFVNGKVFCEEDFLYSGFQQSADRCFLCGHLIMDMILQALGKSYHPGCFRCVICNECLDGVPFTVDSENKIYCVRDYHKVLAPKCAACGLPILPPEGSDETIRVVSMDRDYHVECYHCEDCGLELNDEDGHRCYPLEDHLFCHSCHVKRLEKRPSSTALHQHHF
Sequence of UniProt Q6UB28 (Q6UB28 whole entry, looked up): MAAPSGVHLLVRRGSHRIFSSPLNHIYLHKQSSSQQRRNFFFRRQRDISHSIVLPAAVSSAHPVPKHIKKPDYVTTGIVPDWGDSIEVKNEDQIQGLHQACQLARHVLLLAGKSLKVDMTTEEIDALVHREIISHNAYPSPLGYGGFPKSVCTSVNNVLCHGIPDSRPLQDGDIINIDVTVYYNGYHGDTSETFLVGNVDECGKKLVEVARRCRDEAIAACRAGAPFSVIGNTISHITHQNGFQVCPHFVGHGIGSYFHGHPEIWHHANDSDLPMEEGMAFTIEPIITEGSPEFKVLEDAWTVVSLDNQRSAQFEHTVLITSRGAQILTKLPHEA
Sequence of UniProt P45984 (P45984 whole entry, looked up): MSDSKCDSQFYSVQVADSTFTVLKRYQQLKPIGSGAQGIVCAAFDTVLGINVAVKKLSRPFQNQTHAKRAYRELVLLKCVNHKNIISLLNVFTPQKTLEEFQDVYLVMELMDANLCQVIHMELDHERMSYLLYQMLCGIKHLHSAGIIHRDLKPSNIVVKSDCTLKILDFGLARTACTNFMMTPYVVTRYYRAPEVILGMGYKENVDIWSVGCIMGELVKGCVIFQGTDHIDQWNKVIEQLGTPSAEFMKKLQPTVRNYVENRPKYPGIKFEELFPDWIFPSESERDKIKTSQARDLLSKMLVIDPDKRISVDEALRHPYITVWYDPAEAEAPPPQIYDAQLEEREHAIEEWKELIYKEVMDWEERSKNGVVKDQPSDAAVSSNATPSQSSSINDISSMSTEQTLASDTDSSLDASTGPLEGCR
Sequence of UniProt Q96LU5 (Q96LU5 whole entry, looked up): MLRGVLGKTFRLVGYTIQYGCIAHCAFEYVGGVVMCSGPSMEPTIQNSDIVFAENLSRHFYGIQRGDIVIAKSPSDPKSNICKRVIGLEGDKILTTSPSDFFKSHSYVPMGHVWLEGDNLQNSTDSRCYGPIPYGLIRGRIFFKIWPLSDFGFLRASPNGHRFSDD
Sequence of UniProt P01116 (P01116 whole entry, looked up): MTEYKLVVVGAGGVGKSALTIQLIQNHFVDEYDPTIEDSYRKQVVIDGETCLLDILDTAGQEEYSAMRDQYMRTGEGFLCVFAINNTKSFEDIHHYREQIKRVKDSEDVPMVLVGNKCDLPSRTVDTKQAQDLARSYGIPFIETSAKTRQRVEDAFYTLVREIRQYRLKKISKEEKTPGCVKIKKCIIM
Sequence of UniProt Q7L2J0 (Q7L2J0 whole entry, looked up): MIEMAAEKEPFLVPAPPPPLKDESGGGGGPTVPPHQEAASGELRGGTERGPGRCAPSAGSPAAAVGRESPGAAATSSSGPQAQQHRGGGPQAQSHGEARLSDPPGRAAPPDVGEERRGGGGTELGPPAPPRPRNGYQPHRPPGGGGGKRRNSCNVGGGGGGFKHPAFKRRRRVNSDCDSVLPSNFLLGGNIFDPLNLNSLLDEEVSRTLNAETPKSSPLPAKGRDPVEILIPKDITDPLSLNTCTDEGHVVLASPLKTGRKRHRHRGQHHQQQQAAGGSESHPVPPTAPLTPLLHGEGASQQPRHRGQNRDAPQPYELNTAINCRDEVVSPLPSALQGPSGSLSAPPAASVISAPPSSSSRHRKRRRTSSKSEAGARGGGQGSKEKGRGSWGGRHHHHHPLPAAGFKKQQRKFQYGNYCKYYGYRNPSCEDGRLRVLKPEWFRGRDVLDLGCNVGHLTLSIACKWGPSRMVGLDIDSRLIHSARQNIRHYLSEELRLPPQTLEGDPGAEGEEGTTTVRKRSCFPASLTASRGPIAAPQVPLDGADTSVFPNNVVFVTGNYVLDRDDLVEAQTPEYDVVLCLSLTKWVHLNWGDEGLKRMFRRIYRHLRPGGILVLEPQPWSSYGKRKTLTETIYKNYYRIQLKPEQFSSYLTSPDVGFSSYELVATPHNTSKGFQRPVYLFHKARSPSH
Sequence of UniProt Q8WV07 (Q8WV07 whole entry, looked up): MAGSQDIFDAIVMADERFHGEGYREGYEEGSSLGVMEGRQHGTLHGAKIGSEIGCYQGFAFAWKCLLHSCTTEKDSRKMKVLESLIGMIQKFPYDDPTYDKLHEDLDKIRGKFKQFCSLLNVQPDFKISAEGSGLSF
Sequence of UniProt Q86VI4 (Q86VI4 whole entry, looked up): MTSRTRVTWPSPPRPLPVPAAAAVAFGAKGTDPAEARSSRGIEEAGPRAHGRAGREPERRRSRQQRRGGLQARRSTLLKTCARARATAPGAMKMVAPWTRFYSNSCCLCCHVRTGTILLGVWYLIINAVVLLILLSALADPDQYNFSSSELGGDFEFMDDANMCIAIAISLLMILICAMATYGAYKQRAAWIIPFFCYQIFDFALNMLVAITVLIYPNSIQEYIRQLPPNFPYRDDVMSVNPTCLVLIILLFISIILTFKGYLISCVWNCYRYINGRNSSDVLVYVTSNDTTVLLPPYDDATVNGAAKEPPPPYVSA

log2 fold change, inactive:
LPIN1 isoform 7 (UniProt Q14693) -0.078
IK (UniProt Q13123) 0.015
MGST1 (UniProt P10620) 0.051
LRFN1 (UniProt Q9P244) -0.031
KSR1 (UniProt Q8IVT5) 0.038
MAP4 (UniProt P27816) -0.017
IL10RB (UniProt Q08334) 0.027
LIMD1 (UniProt Q9UGP4) -0.025
IMMT isoform 2 (UniProt Q16891) -0.053
IMMT isoform 4 (UniProt Q16891) -0.011
LAPTM4B (UniProt Q86VI4) 0.049
MAPK9 (UniProt P45984) -0.069
MARCKS (UniProt P29966) 0.004
JMJD6 isoform 3 (UniProt Q6NYC1) 0.006
KRAS isoform 2 (UniProt P01116) -0.053
LIMA1 isoform 4 (UniProt Q9UHB6) -0.119
MEPCE (UniProt Q7L2J0) 0.154
IMMP1L (UniProt Q96LU5) -0.172
LTO1 (UniProt Q8WV07) -0.047
LIAS (UniProt O43766) 0.113
MAD2L1 (UniProt Q13257) 0.064
METAP1D (UniProt Q6UB28) 0.026
